Source: PubChem BioAssay AID1159580 (chemical genetic matrix, 2015)
“And” between values parts separate entries of the source, which are not always exact repeats. Identical values can stand only once. Among all 5,500 compounds or so, about 2,000 (36%) were called active. Inconclusive results (about 18%) are left out. No stated cut-off is given here; in the data, active means normalized growth mostly below about 0.91 (no sharp cut-off); inconclusive means no clear call, values can overlap the other calls; inactive means mostly above about 0.92. The list shows a part of the results.

Assay: chemical genetic growth profiling, strain panel (AID 1159580);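 further: tested at 20 µM; growth read once vehicle control cultures reached saturation at 30 °C; 1 = growth at the plate median or of vehicle wells; lower values mean less growth of the strain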
Conditions: S. cerevisiae deletion strains, growth OD

Measured: normalized growth

O=C1CCC(N2C(=O)c3ccccc3C2=O)C(=O)N1 (stereo unspecified)
inactive: locus YAL013W, strain DEP1, hits give low values 1.02 and 0.99 | locus YAL021C, strain ccr4, hits give low values 0.999 | locus YAL026C, strain drs2, hits give low values 1.01 | locus YAL030W, strain snc1, hits give low values 1.01 | locus YAL040C, strain CLN3, hits give low values 1.01 | locus YBL061C, strain skt5, hits give low values 1.02 | locus YBR009C, strain hhf1, hits give low values 1.03 | locus YBR021W, strain FUR4, hits give low values 0.995 | locus YBR023C, strain chs3, hits give low values 1.03 | locus YBR171W, strain sec66, hits give low values 1.02 | locus YBR229C, strain ROT2, hits give low values 1.01 | locus YBR231C, strain swc5, hits give low values 1.01 | locus YBR279W, strain paf1, hits give low values 1.03 | locus YCL011C, strain gbp2, hits give low values 1.03 | locus YCL016C, strain dcc1, hits give low values 1.03 | locus YCL029C, strain bik1, hits give low values 0.989 | locus YCL061C, strain MRC1 (second series), hits give low values 1 | locus YCL061C, strain MRC1, hits give low values 1.01 | locus YCL069W, strain vba3, hits give low values 1.02 | locus YCR088W, strain abp1, hits give low values 1.01 | locus YDL005C, strain med2, hits give low values 1.01 | locus YDL035C, strain GPR1, hits give low values 1.02 | locus YDL040C, strain nat1, hits give low values 1.02 | locus YDL074C, strain BRE1, hits give low values 1.01 | locus YDL101C, strain DUN1, hits give low values 1.02 | locus YDL134C, strain PPH21, hits give low values 1.01 | locus YDL185W, strain tfp1, hits give low values 0.99 | locus YDL192W, strain arf1, hits give low values 0.992 | locus YDR001C, strain nth1, hits give low values 1.02 | locus YDR069C, strain doa4, hits give low values 1.02 | locus YDR101C, strain arx1, hits give low values 0.971 | locus YDR137W, strain rgp1, hits give low values 1.01 | locus YDR150W, strain NUM1, hits give low values 1.01 | locus YDR159W, strain sac3, hits give low values 0.974 | locus YDR162C, strain NBP2, hits give low values 1.04 | locus YDR195W, strain ref2 0.977 | locus YDR297W, strain sur2, hits give low values 1.01 | locus YDR318W, strain mcm21, hits give low values 0.977 | locus YDR334W, strain swr1, hits give low values 1.02 | locus YDR335W, strain msn5, hits give low values 1.02 | locus YDR363W, strain ESC2, hits give low values 1 | locus YDR388W, hits give low values 0.991 | locus YDR392W, strain spt3, hits give low values 0.958 | locus YDR502C, strain sam2, hits give low values 0.981 | locus YEL003W, strain gim4, hits give low values 1.02 | locus YEL037C, strain rad23, hits give low values 1.02 | locus YEL061C, strain CIN8 (second series), hits give low values 1.02 | locus YEL061C, strain CIN8, hits give low values 1.01 | locus YER002W, strain NOP16, hits give low values 1.01 | locus YER015W, strain faa2, hits give low values 1.02 | locus YER016W, strain bim1, hits give low values 1 | locus YER110C, hits give low values 0.99 | locus YER111C, strain swi4, hits give low values 1.02 | locus YER155C, strain BEM2 (second series), hits give low values 0.998 | locus YER155C, strain BEM2, hits give low values 1 | locus YER167W, strain BCK2, hits give low values 1.01 | locus YFR010W, strain ubp6, hits give low values 1.02 | locus YGL078C, strain dbp3, hits give low values 0.997 | locus YGL086W, strain mad1, hits give low values 0.985 | locus YGL167C, strain pmr1, hits give low values 1.02 | locus YGL173C, strain kem1, hits give low values 1.01 | locus YGL227W, strain vid30, hits give low values 1.02 | locus YGL240W, strain doc1, hits give low values 0.986 | locus YGL248W, strain PDE1, hits give low values 1.01 | locus YGL253W, strain hxk2, hits give low values 1.01 | locus YGR078C, strain PAC10, hits give low values 1.02 | locus YGR135W, strain pre9, hits give low values 0.988 | locus YGR229C, strain SMI1, hits give low values 1.04 | locus YGR252W, strain gcn5, hits give low values 0.969 | locus YHR013C, strain ard1, hits give low values 1.04 | locus YHR027C, strain rpn1, hits give low values 1.01 | locus YHR030C, strain SLT2, hits give low values 1 and 0.974 | locus YHR079C, strain IRE1 (second series), hits give low values 0.981 | locus YHR079C, strain IRE1, hits give low values 0.971 | locus YHR094C, strain hxt1, hits give low values 0.994 | locus YHR129C, strain ARP1, hits give low values 1 | locus YHR142W, strain chs7, hits give low values 1.04 | locus YHR200W, strain rpn10, hits give low values 0.986 | locus YIL066C, strain RNR3, hits give low values 1.01 | locus YIL073C, strain SPO22, hits give low values 1.01 | locus YIL125W, strain kgd1, hits give low values 0.997 | locus YIR030C, strain dcg1, hits give low values 0.994 | locus YJL092W, strain hpr5, hits give low values 1.02 | locus YJL095W, strain BCK1 (second series), hits give low values 1.02 | locus YJL095W, strain BCK1, hits give low values 1.01 and 0.98 | locus YJL115W, strain asf1, hits give low values 1.01 | locus YJL129C, strain trk1, hits give low values 1.03 | locus YJL134W, strain LCB3, hits give low values 1.01 | locus YJL154C, strain vps35, hits give low values 1.01 | locus YJL164C, strain tpk1, hits give low values 1.03 | locus YJL166W, strain qcr8, hits give low values 1.03 | locus YJL168C, strain set2, hits give low values 0.991 | locus YJL187C, strain SWE1 (second series), hits give low values 1.01 | locus YJL187C, strain SWE1, hits give low values 1.01 | locus YJR043C, strain POL32, hits give low values 0.979 | locus YJR066W, strain TOR1, hits give low values 0.951
